Experiments:
[1] = molecular target: Vascular endothelial growth factor receptor 3 (Homo sapiens) (UniProt P35916); conditions: at 10 µM
[2] = molecular target: Macrophage colony-stimulating factor 1 receptor (Homo sapiens) (UniProt P07333); conditions: at 1 µM
[3] = molecular target: Macrophage colony-stimulating factor 1 receptor (Homo sapiens) (UniProt P07333); conditions: at 10 µM
[4] = molecular target: Tyrosine-protein kinase Fyn (Homo sapiens) (UniProt P06241); conditions: at 1 µM
[5] = molecular target: Tyrosine-protein kinase Fyn (Homo sapiens) (UniProt P06241); conditions: at 10 µM
[6] = molecular target: T1, Mitogen-activated protein kinase kinase kinase kinase 2 (Homo sapiens) (UniProt Q12851); conditions: at 1 µM
T1 sequence (whole entry): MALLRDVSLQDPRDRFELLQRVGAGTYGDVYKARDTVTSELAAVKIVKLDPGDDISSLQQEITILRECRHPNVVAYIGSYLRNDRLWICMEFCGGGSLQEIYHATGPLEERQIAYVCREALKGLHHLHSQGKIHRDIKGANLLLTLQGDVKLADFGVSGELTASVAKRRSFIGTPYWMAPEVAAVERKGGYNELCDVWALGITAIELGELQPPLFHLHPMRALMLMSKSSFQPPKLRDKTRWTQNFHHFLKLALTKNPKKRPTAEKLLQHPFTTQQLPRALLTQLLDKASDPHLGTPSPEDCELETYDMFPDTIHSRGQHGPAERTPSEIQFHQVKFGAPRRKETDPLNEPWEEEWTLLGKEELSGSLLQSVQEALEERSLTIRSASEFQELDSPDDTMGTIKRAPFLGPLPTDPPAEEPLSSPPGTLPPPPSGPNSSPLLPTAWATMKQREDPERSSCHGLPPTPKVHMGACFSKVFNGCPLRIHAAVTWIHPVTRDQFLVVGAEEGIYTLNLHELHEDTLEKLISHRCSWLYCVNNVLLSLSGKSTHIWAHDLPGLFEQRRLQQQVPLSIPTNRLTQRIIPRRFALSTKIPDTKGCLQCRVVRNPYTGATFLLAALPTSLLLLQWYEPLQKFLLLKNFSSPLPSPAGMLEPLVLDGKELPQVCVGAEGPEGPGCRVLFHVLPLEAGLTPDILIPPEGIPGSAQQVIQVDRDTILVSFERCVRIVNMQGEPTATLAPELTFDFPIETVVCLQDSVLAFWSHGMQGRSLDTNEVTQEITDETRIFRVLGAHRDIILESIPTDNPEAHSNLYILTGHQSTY

[7] = molecular target: T1, Mitogen-activated protein kinase kinase kinase kinase 2 (Homo sapiens); conditions: at 10 µM
[8] = molecular target: G protein-coupled receptor kinase 5 (Homo sapiens) (UniProt P34947); conditions: at 10 µM
G protein-coupled receptor kinase 5 (Homo sapiens), sequence (P34947 whole entry, looked up): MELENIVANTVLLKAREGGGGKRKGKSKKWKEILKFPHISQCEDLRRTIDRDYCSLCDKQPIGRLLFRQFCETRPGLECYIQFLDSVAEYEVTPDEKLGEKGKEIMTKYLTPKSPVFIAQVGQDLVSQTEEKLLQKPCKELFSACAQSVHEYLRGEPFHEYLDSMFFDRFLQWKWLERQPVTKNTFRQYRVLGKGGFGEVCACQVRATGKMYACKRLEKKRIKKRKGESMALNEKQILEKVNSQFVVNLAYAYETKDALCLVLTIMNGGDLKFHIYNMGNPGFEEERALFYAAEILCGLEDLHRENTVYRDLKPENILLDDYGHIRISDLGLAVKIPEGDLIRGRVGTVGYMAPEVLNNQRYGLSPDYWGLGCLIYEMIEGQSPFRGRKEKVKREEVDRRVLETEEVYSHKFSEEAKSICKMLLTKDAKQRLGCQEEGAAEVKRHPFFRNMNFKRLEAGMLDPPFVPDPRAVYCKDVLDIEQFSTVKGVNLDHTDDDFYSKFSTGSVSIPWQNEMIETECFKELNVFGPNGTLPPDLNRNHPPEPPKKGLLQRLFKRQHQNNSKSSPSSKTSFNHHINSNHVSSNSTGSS

[9] = molecular target: G protein-coupled receptor kinase 6 (Homo sapiens) (UniProt P43250); conditions: at 10 µM
G protein-coupled receptor kinase 6 (Homo sapiens), sequence (P43250 whole entry, looked up): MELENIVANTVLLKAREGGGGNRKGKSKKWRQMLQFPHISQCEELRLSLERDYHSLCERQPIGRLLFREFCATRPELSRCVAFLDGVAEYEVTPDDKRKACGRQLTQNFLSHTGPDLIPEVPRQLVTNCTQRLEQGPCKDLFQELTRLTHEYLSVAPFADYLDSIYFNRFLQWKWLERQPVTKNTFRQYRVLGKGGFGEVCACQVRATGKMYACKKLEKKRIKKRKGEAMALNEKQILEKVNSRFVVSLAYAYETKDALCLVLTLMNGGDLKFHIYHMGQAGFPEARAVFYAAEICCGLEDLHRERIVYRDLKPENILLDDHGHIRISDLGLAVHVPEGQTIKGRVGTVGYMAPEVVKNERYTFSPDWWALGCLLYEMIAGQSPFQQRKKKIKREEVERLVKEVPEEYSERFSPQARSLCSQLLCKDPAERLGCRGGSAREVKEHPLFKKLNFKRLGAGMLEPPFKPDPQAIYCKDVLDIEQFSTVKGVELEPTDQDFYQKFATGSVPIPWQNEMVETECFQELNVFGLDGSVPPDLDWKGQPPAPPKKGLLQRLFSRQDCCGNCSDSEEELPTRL

[10] = molecular target: T2, Rhodopsin kinase GRK7 (Homo sapiens) (UniProt Q8WTQ7); conditions: at 1 µM
T2 sequence (whole entry): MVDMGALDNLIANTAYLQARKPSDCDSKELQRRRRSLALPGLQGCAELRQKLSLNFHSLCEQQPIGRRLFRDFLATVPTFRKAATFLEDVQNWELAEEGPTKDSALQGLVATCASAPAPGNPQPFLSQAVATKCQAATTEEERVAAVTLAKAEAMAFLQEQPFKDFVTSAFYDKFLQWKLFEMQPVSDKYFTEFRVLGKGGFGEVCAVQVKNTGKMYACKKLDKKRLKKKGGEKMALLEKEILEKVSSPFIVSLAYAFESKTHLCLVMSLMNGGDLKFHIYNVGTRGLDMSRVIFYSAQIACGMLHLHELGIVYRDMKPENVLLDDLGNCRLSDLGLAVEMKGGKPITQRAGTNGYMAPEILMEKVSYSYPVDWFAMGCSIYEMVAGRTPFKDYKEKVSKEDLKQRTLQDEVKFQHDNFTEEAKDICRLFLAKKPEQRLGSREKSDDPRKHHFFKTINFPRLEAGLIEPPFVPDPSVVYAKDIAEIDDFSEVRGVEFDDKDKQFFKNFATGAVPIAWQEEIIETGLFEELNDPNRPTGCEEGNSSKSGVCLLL

Vascular endothelial growth factor receptor 3 (Homo sapiens), sequence (P35916 whole entry): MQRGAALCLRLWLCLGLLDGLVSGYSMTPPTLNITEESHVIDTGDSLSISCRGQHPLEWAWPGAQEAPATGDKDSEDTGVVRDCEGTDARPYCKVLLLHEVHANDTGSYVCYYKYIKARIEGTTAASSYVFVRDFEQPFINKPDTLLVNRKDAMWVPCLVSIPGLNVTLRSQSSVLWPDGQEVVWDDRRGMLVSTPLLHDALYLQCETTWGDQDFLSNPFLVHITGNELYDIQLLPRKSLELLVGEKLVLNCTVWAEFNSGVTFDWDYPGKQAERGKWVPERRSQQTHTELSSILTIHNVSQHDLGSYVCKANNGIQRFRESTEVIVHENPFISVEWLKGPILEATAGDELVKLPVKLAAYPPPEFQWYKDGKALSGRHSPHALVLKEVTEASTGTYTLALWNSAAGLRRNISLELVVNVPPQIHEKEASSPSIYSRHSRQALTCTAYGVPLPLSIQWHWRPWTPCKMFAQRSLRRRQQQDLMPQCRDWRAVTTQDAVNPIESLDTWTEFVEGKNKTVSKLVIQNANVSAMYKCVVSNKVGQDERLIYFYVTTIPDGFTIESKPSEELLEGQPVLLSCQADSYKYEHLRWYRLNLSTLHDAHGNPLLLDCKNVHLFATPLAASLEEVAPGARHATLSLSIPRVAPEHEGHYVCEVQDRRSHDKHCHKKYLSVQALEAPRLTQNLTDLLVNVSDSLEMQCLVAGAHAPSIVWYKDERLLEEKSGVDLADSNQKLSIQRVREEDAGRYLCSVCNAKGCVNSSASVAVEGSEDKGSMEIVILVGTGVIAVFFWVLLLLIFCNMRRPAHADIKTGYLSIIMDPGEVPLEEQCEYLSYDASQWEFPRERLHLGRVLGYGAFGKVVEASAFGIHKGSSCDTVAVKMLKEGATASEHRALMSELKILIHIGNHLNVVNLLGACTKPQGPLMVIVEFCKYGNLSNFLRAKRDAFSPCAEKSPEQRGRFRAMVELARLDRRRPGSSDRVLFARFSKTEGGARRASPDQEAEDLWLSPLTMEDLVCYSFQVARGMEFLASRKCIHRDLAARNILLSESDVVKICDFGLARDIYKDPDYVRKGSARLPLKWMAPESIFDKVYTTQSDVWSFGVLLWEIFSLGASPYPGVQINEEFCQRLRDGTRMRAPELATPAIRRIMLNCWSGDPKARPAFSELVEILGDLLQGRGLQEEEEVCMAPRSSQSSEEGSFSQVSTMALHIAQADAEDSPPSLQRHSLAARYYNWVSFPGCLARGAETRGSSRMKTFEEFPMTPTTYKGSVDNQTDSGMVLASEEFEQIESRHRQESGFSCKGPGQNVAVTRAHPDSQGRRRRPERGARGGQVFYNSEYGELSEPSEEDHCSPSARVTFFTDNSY
Macrophage colony-stimulating factor 1 receptor (Homo sapiens), sequence (P07333 whole entry): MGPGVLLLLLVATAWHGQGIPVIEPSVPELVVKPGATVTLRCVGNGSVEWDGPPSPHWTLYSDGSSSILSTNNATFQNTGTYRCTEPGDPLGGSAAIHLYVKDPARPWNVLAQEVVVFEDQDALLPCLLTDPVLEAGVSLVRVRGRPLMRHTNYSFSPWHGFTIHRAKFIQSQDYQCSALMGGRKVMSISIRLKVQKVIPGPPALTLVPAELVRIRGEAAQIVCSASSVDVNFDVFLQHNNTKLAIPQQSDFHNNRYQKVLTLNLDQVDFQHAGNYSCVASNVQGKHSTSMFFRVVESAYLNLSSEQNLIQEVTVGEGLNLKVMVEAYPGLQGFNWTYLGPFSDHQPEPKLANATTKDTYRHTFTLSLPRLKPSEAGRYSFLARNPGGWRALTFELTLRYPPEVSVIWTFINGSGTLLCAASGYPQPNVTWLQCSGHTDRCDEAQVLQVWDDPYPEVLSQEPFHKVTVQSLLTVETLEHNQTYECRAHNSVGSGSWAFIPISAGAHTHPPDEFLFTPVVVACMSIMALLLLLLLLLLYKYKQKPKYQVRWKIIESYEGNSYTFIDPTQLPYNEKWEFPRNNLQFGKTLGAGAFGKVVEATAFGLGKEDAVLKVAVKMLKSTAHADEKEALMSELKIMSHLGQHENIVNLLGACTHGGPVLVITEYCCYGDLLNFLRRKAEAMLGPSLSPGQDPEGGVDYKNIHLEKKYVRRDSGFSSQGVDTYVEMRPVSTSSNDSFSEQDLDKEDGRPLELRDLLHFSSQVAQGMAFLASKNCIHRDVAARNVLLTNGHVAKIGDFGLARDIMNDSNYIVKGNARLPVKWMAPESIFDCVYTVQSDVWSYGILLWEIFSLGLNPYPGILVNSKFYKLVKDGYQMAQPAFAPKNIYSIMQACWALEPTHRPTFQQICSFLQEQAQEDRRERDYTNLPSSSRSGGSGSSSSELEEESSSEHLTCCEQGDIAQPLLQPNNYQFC
Tyrosine-protein kinase Fyn (Homo sapiens), sequence (P06241 2-537 limits assumed): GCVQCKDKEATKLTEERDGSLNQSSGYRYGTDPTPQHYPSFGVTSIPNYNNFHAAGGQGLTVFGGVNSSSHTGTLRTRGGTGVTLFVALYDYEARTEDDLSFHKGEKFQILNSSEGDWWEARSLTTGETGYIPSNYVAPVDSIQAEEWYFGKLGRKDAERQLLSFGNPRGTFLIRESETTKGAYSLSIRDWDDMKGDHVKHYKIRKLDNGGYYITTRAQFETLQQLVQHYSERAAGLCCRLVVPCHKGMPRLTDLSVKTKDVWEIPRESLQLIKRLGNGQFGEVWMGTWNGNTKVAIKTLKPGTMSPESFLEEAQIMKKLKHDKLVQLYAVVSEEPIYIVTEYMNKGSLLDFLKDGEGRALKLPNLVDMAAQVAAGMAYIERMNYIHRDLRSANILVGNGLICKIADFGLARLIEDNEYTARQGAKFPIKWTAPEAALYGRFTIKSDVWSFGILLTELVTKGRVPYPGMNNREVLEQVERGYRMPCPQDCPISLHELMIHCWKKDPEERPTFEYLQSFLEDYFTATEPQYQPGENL

Structure (SMILES) | residual activity [1] | residual activity [2] | residual activity [3] | residual activity [4] | residual activity [5] | residual activity [6] | residual activity [7] | residual activity [8] | residual activity [9] | residual activity [10]
CC(C)c1nn(-c2c(Cl)cccc2Cl)c2nc(Cc3ccc(OCCO)cc3)[nH]c(=O)c12 | 56% | 62% | 51% | 67% | 74% | 99% | 70% | 78% | 86% | 93%
CCN(CC)CCNC(=O)c1c(C)[nH]c(/C=C2\C(=O)Nc3ccc(Cl)cc32)c1C | 1% | 0% | 0% | 6% | 1% | 5% | 0% | 33% | 17% | 57%
Nc1ncnc2c1c(-c1ccc(Oc3ccccc3)cc1)cn2C1CCCC1 | 0% | 18% | 1% | 0% | 0% | 87% | 54% | 89% | 73% | 87%
CN(C)S(=O)(=O)c1ccc2c(c1)/C(=C/c1cc3c([nH]1)CCCC3)C(=O)N2 | 46% | 4% | 0% | 22% | 24% | 5% | 5% | 84% | – | –
O=C1NC(=O)c2c1c1c3ccccc3[nH]c1n1cncc21 | 2% | 26% | 23% | 51% | 42% | 58% | 53% | 70% | 75% | 84%
O=c1cc(N2CCOCC2)oc2c1ccc1ccccc12 | 92% | 111% | 102% | 83% | 102% | 91% | 86% | 96% | 92% | 98%
NC(=O)Nc1sc(-c2ccc(F)cc2)cc1C(N)=O | 0% | 11% | 2% | 24% | 5% | 25% | 5% | 82% | 74% | 67%
O=C1Cc2c([nH]c3ccc([N+](=O)[O-])cc23)-c2ccccc2N1 | 32% | 33% | 26% | 20% | 0% | 2% | 5% | – | – | –
O=C1C(Cl)=C(N2C(=O)CCC2=O)C(=O)c2ccccc21 | 80% | 73% | 65% | 76% | 75% | 90% | 89% | 94% | 91% | 99%
O=C1NC(=O)C(c2cn(CCCO)c3ncccc23)=C1c1cnccn1 | 30% | 54% | 49% | 69% | 87% | 86% | 79% | 93% | – | –
CCCC(=O)Oc1ccc2[nH]c(C(=O)c3cc4ccccc4[nH]3)cc2c1 | 68% | 78% | 83% | 78% | 89% | 86% | 70% | 95% | 78% | 93%
O=c1cc(N2CCNCC2)oc2c(-c3ccccc3)cccc12 | 90% | 61% | 78% | 88% | 88% | 90% | 83% | 104% | 84% | 95%
O=C(O)/C=C/c1cc(Br)c(Br)c(Br)c1Br | 27% | 79% | 62% | 89% | 88% | 100% | 72% | 91% | 84% | 105%
O=C1Nc2ccc(Cl)cc2/C1=C/c1cc(Cl)c(O)c(Cl)c1 | 1% | 7% | 1% | 67% | 25% | 46% | 14% | – | 82% | 91%
Nc1ncnc2[nH]nc(Nc3ccc(F)cc3)c12 | 41% | 69% | 27% | 54% | 17% | 98% | 49% | 97% | 97% | 110%
O=C(c1cc2cc(O)ccc2[nH]1)c1cc2cc(O)ccc2[nH]1 | 1% | 54% | 10% | 7% | 1% | 24% | 4% | 82% | 78% | 75%

Structure (SMILES) | residual activity [1] | residual activity [2] | residual activity [3] | residual activity [4] | residual activity [5] | residual activity [6] | residual activity [7] | residual activity [8] | residual activity [9] | residual activity [10]
O=C(NC(NC(=S)Nc1ccc(F)c([N+](=O)[O-])c1)C(Cl)(Cl)Cl)C(c1ccccc1)c1ccccc1 (stereo not given) | 76% | 89% | 71% | 104% | 58% | 88% | 74% | 100% | 87% | 86%
Nc1n[nH]c2nc3ccccc3nc12 | 44% | 74% | 66% | 73% | 73% | 78% | 37% | 94% | 85% | –
COc1ccc(CNC(=O)Nc2ncc([N+](=O)[O-])s2)cc1 | 17% | 77% | 58% | 105% | – | – | – | – | – | –
O=C(CCCc1ccc(-c2ccccc2F)cc1)Nc1ccc(O)cc1 | 83% | 97% | 43% | 82% | 72% | 96% | 89% | 91% | 90% | 104%
Cc1cc(C)c(/C=C2\C(=O)Nc3ccccc32)[nH]1 | 0% | 2% | 0% | 75% | 19% | 57% | 11% | – | – | 74%
COc1cc2nccc(Oc3ccc(NC(=S)NC(=O)c4ccccc4C)cc3)c2cc1OC | 0% | 0% | -1% | -1% | 0% | 68% | 44% | 88% | 79% | 88%
COc1ccc(-c2cnc3c(-c4ccsc4)cnn3c2)cc1 | 7% | 28% | 5% | 98% | 84% | 96% | 83% | – | 88% | –
CCOC(=O)c1c(C)[nH]c(/C=C2\C(=O)Nc3ccccc32)c1C | 3% | 20% | 9% | 87% | 99% | 89% | 77% | – | 94% | –
Cn1c2ccccc2c2c3c(c4c5ccccc5n(CCC#N)c4c21)CNC3=O | 3% | 14% | 5% | 47% | 58% | 2% | 1% | 75% | – | 16%
O=C1NC(=O)C(c2c[nH]c3ccccc23)=C1c1c[nH]c2ccccc12 | 1% | 82% | 32% | 83% | 29% | 80% | 19% | – | 68% | 78%
COc1cc2nccc(Oc3ccc(NC(=O)Nc4cc(C)on4)c(Cl)c3)c2cc1OC | -1% | 0% | 0% | 5% | 1% | 47% | 17% | 104% | – | 105%
CCCCc1c(-c2ccc(OC)cc2)[nH]c2nccnc12 | 3% | 14% | 8% | 40% | 37% | 22% | 32% | – | – | 77%
c1ccc(-c2cnc(Nc3ccc(OCCN4CCCC4)cc3)s2)cc1 | 1% | 1% | 1% | 55% | 13% | 100% | 39% | 105% | – | 105%
Cn1sc(=O)n(Cc2ccccc2)c1=O | 79% | 91% | 80% | 99% | 96% | 88% | 81% | 85% | 80% | 89%
O=C1Cc2c([nH]c3ccc(Br)cc23)-c2ccccc2N1 | 22% | 49% | 23% | 31% | 11% | 6% | -1% | 96% | – | –
Nc1nc(Nc2ccc(S(N)(=O)=O)cc2)nn1C(=O)c1c(F)cccc1F | 0% | 30% | 7% | 51% | 10% | 33% | 6% | 24% | – | 55%

Reference: ChEMBL document CHEMBL2218924, “A broad activity screen in support of a chemogenomic map for kinase signalling research and drug discovery” (Biochem J, 2013)
